Only some compounds are listed: those with a hit (about 19% of all), similar ones and a draw of the others.
HT1080NT lethal = qHTS for induction of synthetic lethality in tumor cells producing 2HG: qHTS for the HT-1080-NT fibrosarcoma cell line; HT-1080-NT fibrosarcoma viability, CellTiter-Glo ATP luminescence, 48 h; Potency, µM (series often up to 46.1 µM), for the others: top-dose activity, negative = less viability, actives largely listed as cytotoxic; actives 1.6% (n = 360,000); AID 686970, 2013;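 note: NT is the 2HG producing partner of a matched IDH1 knockdown line; potency is the fitted concentration of half-maximal effect; 0% = DMSO-treated cells and -100% = media-only wells without cells; nearly all actives have a fitted effect of over 55% in size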
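Read-out is CellTiter-Glo luminescence after 10 minutes at room temperature, following 48 hours' compound treatment of HT-1080-NT cells (750 cells/well, RPMI, 5% FBS, 37 degrees C).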
HT1080 IDH1KD tx = qHTS for induction of synthetic lethality in tumor cells producing 2HG: qHTS for the HT-1080-IDH1KD cell line. Potency, µM (highest dose often 46.1 µM), for the others: top-dose activity, negative = toxicity, usual class: cytotoxic. actives 2% (n = 360,000). HT-1080 IDH1 knockdown viability, ATP luminescence, 48 h;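 note: potency is the fitted concentration of half-maximal effect; 0% = DMSO wells and -100% = cell-free medium wells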
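% activity derives from luminescence (CellTiter-Glo), normalised to DMSO and no-cell wells. HT-1080-IDH1KD cells, 750/well, had 48 h compound exposure at 37 °C.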
ELG1 repair inh = qHTS screen for small molecules that inhibit ELG1-dependent DNA repair in human embryonic kidney (HEK293T) cells expressing luciferase-tagged ELG1 | HEK293T ELG1-luciferase reporter, luminescence, 16 h; DNA damage induced by 5-fluorouridine | Potency, µM (titrated, usually from 46.1 µM), for the others: at the top dose activity change, negative = inhibition, hits mostly inhibitors | actives 2.3% (n = 330,000) | AID 504467, 2011; note: potency is the fitted concentration of half-maximal effect; nearly all actives have a fitted effect of over 55% in size
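Cells (2,000 per well) received 5-fluorouridine plus test compound or DMSO and were incubated 16 hr at 37 °C, 5% CO2. Luciferase activity was read by luminescence 30 min after ONE-Glo addition; signal suppression marked inhibition of damage-induced ELG1 function.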
IL1B secr inh = qHTS for Inhibitors of Inflammasome Signaling: IL-1-beta AlphaLISA Primary Screen; THP-1 LPS/ATP IL-1B secretion, AlphaLISA, 16 h; stronger effect = lower value; activity change, % at 57.5 µM; AID 743279, 2014; actives 4.7% (n = 360,000); in the data active = activity change below about -50%; inconclusive = mostly about -30% to -49%
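THP-1 cells pretreated 1 hr with compounds (up to 57.5 uM final), then stimulated with LPS (250 ng/mL final) plus ATP (1.25 mM final); secreted IL-1B measured by AlphaLISA after 16 hr, decreased signal indicating inhibition.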
DT40 TDP1 no CPT = qHTS for Inhibitors of human tyrosyl-DNA phosphodiesterase 1 (TDP1): qHTS in cells in absence of CPT; DT40 Tdp1-/- hTDP1 cells, no CPT, ATP luminescence, 48 h; Potency, µM (top dose mostly 46.2 µM), for inactives: top-dose activity change, negative = growth inhibition, usual class: inhibitors; actives 15% (n = 420,000); note: potency is the fitted concentration of half-maximal effect; nearly all actives have a fitted effect of over 55% in size
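Camptothecin absent (DMSO only). Human TDP1-complemented DT40 knockout cells, 400 cells/well, 37 °C for minimum 48 hr; ATP measured via CellTiter-Glo, 30 min dark incubation, luminescence.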
DT40 TDP1 CPT = qHTS for Inhibitors of human tyrosyl-DNA phosphodiesterase 1 (TDP1): qHTS in cells in presence of CPT; chicken DT40 Tdp1-/-;hTDP1 cells + 20 nM CPT, ATP luminescence, 48 h; Potency, µM (series often up to 46.2 µM), for the others: top-dose activity change, negative = growth inhibition, hits mostly inhibitors; actives 12% (n = 420,000); AID 686979, 2013; note: potency is the fitted concentration of half-maximal effect; nearly all actives have a fitted effect of over 55% in size
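Chicken DT40 Tdp1-/- cells complemented with human TDP1, 400 cells/well, exposed to compounds plus 20 nM camptothecin for at least 48 h at 37 C; viability read as ATP content by CellTiter-Glo luminescence.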
Active calls of the source: *; ? = inconclusive; · = no result shown; [ ] = dose if it differs, or a comment. Unless noted, calls come from the whole dose curve; as a rule, active = well fitted curve in the direction sought with a large enough effect; inconclusive = small, poorly fitted or top-dose-only effect, or another doubt; inactive = no such curve, though single readings can be large; an effect the other way counts as inactive or inconclusive. Unless noted, % is set by controls: 0 for no effect and ±100 for the full control effect.

SMILES | HT1080NT lethal | HT1080 IDH1KD tx | ELG1 repair inh | IL1B secr inh | DT40 TDP1 no CPT | DT40 TDP1 CPT
Cc1cc2c(cc1NC(=O)c1ccc(C(C)(C)C)cc1)n(C)c(=O)c(=O)n2C | · | · | · | · | 26µM* | 23µM*
C#CCOCCOCCOCCNc1nc(N2CCN(C(=O)CCCCCCCCCCNC(=O)[C@H](CCCCN)n3cc(CCCC(=O)O)nn3)CC2)nc(N2CCN(C(=O)CCCCCCCCCCNC(=O)[C@@H]([C@H](C)O)n3cc(C)nn3)CC2)n1 | 2% | 3% | -24% | 0 | -1% | -10%
O=C(CN1c2ccccc2Sc2ccccc21)N/N=C/c1ccc(Cl)cc1Cl | -2% | 19% | -15% | -21 | 18µM* | ?
COC(=O)[C@H](Cc1ccccc1)NC(=O)N1Cc2ccccc2C[C@H]1C(=O)OC | 1% | -2% | 0% | -7 | ? | -29%
Cc1ccc(C(O)c2ncc(-c3ccc(F)cc3)[nH]2)cc1F (stereo not given) | -4% | -9% | · | 8 | ? | ?
CCC(=O)N1CCc2cc(OC)c(OC)cc2C1COc1ccc(OC)cc1 (stereo not given) | -21% | -20% | ? | -5 | -20% | -16%
CCOC(=O)c1ccccc1NC(=O)c1sc2nc3n(c(=O)c2c1C)CCCCC3 | · | · | · | · | 0% | -10%
Cc1cccc(N=C2NN=C(c3ccccc3F)CS2)c1C | 5% | 0% | ? | -4 | ? | -27%
NS(=O)(=O)c1ccc(NCc2ccccc2OCc2ccc(F)cc2)cc1 | -22% | -20% | ? | -16 | 18µM* | ?
Cc1cccc(N2CCN(C(=O)c3ccc(NC(=O)c4nsc5ccccc45)cc3)CC2C)c1 (stereo not given) | · | · | · | · | 6.5µM* | 9.2µM*
CCC1NC(=O)c2cc3ccccc3cc2-n2c1nc1ccc(F)cc1c2=O (stereo not given) | 4% | 7% | · | -17 | 23µM* | ?
Cc1cccc(OCCCN2C(=O)C(=O)c3cc(C)ccc32)c1 | -20% | -1% | 0% | 4 | 0.92µM* | 1.6µM*
C=CC(COCc1ccccc1)N(Cc1ccc(OC)cc1)S(=O)(=O)c1ccccc1Br (stereo not given) | -2% | 0% | -16% | 24 | ? | ?
CCC(=O)Oc1c(Sc2ccc(Cl)cc2)c(C)nn1C(C)(C)C | · | · | · | · | -29% | ?
CN1CCN(C2=Cc3ccccc3Sc3cc(F)ccc32)CC1 | 16µM* | ? | -10% | ? | 22µM* | ?
CCN(CC)CCNC(=O)c1sc2nc3n(c(=O)c2c1C)CCCCC3 | · | · | · | · | -22% | 14%
Oc1ccc(Cl)cc1C1=NNC(c2ccc(Cl)cc2)C1 (stereo not given) | -18% | ? | ? | ? | 13µM* | 23µM*
Cn1cccc1CN1CCC[C@]2(N[C@H](c3ccc(C(F)(F)F)cc3)[C@@H]3C(=O)N(Cc4ccccc4)C(=O)[C@@H]32)C1=O | -13% | -6% | · | ? | -22% | -15%
CCOc1ccc(NC(=O)C2(c3cccs3)CCOCC2)cc1 | · | · | · | · | ? | -27%
Cn1c(=O)c2c(-c3ccccc3)n(-c3cccc(O)c3)cc2n(C)c1=O | -3% | -17% | · | -13 | 9.2µM* | 18µM*
COc1ccc([C@H]2CC(=O)C=C(c3ccc(Cl)c(Cl)c3)C2)cc1 | -15% | -28% | 8% | ? | -8% | -25%
COc1ccc2c(C)cc(Sc3nnnn3-c3ccccc3)nc2c1 | 7% | -1% | 26µM* | -95* | ? | ?
COc1ccc(OC)c(CNC(=O)NCc2noc3ccc(C)cc23)c1 | · | · | · | · | -26% | -2%
COc1ccccc1C1CN(Cc2cccc3nccnc23)Cc2ccccc2O1 (stereo not given) | · | · | · | · | -6% | -11%[9.04 µM]
O=S1(=O)CCS(=O)(=O)C1c1ccccc1 | 23µM* | 21µM* | · | ? | ? | ?
SMILES | HT1080NT lethal | HT1080 IDH1KD tx | ELG1 repair inh | IL1B secr inh | DT40 TDP1 no CPT | DT40 TDP1 CPT
COc1cc2c(cc1OC)[C@@H]1C(=O)c3ccc4c(c3O[C@@H]1CO2)C=CC(C)(C)O4 | · | · | · | · | 0.11µM* | 0.15µM*
CC1(C)N=C(N)N=C(N)N1c1cccc(C(=O)O)c1 | 13% | -2% | ? | -3 | -5% | -4%
Cc1ccnc2c(O)cccc12 | · | · | · | · | 0.89µM* | 1.3µM*
CCn1c(=O)c(C(C)=O)nc2ccccc21 | 10% | 4% | 10% | 0 | -10% | -9%
CCc1ccc2ncc(S(=O)(=O)c3ccc(Cl)cc3)c(N3CCN(CC)CC3)c2c1 | · | · | · | · | 16µM* | ?
Cc1ccc(-n2nc(C)c(=O)c(-c3ccccc3)c2NC(=O)c2cccs2)cc1 | 5% | 0% | 6% | 29 | 1% | 4%
FC(F)(F)c1cccc(NC(=S)N(CCCN2CCCC2)Cc2cccn2Cc2ccc(Cl)cc2)c1 | ? | 23µM* | 0% | -89* | 16µM* | ?
CN(c1ccc(OCC(=O)OCC(=O)Nc2ccccc2)cc1)S(=O)(=O)c1ccc(F)cc1 | -6% | 3% | 5% | 13 | 2% | 35%
CN(C(=O)c1ccc(NC(=O)Cc2cccc([N+](=O)[O-])c2)cc1)C1CCCC1 | -4% | -4% | -17% | ? | -21% | ?
CCOc1cccc(C2C=C(c3ccc4c(c3)OCO4)NC(c3ccccc3F)N2)c1O (stereo not given) | · | · | · | · | 16µM* | 11µM*
O=C(/C=C/c1ccc(F)cc1)NC(=S)Nc1ccccc1 | ? | -17% | 7% | ? | 21µM* | ?

From PubChem
